Inconclusive results are not listed. Values without a mark were called inactive. Calls of active or inactive are those of the source. The call rests on the fitted dose curve; in most records, active means well fitted cell-killing curve with a large enough effect in the repeat runs; inconclusive means weak or mixed curves, or effect the other way; inactive means flat fitted curve, though single readings scatter.
Assay: qHTS RealTime-Glo MT Cell Viability Assay in HepG2 cells - 40 hour (AID 1224870); further: nearly all actives have a fitted effect of over 50% in size
Settings: RealTime-Glo luminescence; series mostly up to 76.8 µM; activity change, negative = cytotoxic: at the top concentration
Text: National Center for Advancing Translational Sciences [NCATS]
NIH Chemical Genomics Center [NCGC]
U.S. Environmental Protection Agency [EPA]
National Institutes of Environmental Health Sciences [NIEHS]
National Toxicology Program [NTP]
U.S. Food and Drug Administration [FDA]
Measure of cell viability is critical in the cell-base assay. Analysis of cell viability is necessary for the characterization of cell responses to cytotoxic drugs and environmental stress. A RealTime-Glo MT Cell Viability Assay to monitor cell viability in real time of continues cell culture during 40 hours of compound treatment was used to screen Tox21 10K library compounds in HepG2 cells. The RealTime-Glo MT Cell Viability Assay is a nonlytic, homogeneous, bioluminescent method to measure cell viability in real time using a simple, plate-based method. The assay involves adding NanoLuc luciferase and a cell-permeant prosubstrate to cells in culture. Viable cells reduce the proprietary prosubstrate to generate a substrate for NanoLuc luciferase. This substrate diffuses from cells into the surrounding culture medium, where it is rapidly used by the NanoLuc Enzyme to produce a luminescent signal. The signal correlates with the number of viable cells, making the assay well suited for cytotoxicity studies.
Tox21 Assay Protocol Summary:
The mixture of HepG2 cell suspension and reagents were dispensed at 600cells/6 ul/well in 1536-well tissue culture treated black solid bottom plates using a Multidrop dispenser. After the assay plates were incubated at a 37 C/5% CO2 incubator for 5 hours, 23 nL of compounds dissolved in DMSO, positive and negative controls was transferred to the assay plate by a pintool work station. The plates were incubated at 37 C for 40 hours. The luminescence intensity were measured at 0h, 8h, 16h, 24h, 32h and 40h time points using ViewLux plate reader during compound treatment.
On the % scale 0 is the no-effect control and ±100 the full control effect.

| SMILES | activity change, negative = cytotoxic | Potency |
| --- | --- | --- |
| CCC(CC)(CNC(=O)CCCO)c1cccc(OC)c1 | -1.46% [at 35.3 µM] | – |
| CC(C)(N)Cc1ccc(Cl)cc1 | 2.23% [at 35.3 µM] | – |
| NC1(c2ccccc2)CCCCC1 | -0.769% | – |
| CNC(=O)NC(O)C(Cl)(Cl)Cl (stereo not given) | 4.17% [at 35.3 µM] | – |
| CC(C)(C1CCC(O)CC1)C1CCC(O)CC1 (stereo not given) | -0.794% | – |
| CCCOC(=O)Cc1ccc(OCC(=O)N(CC)CC)c(OC)c1 | 0.392% [at 35.3 µM] | – |
| CCC(=O)OC1(c2ccccc2)CCN(C)CC1 | -2.33% | – |
| CN(C)CCN(C)C | -0.363% | – |
| Clc1nc(Cl)nc(Nc2ccccc2Cl)n1 | -1.15% | – |
| O=C1CC(=O)NC(=O)N1 | 2.02% | – |
| N=C(N)[Se] | -0.309% | – |
| c1ccc2c(c1)CCNC2 | 0.478% | – |
| CNC(=O)Oc1ccccc1C(C)C | 0.66% | – |
| CC1N=C(N)OC1c1ccccc1 (stereo not given) | -4.89% | – |
| CCCCS(=O)(=O)Cl | 1.99% | – |
| ClCCCCCCCl | 1.48% | – |
| CS(=O)(=O)c1ccc(C(=O)C2C(=O)CCCC2=O)c(Cl)c1COCC(F)(F)F | 1.91% | – |
| COC(=O)[C@@H](N)CCCN/C(N)=N/[N+](=O)[O-] | 0.266% [at 35.3 µM] | – |
| O=C(O)CBr | -1.57% | – |
| O=C(NC(=O)c1c(F)cccc1F)Nc1cc(Cl)c(F)c(Cl)c1F | -3.47% | – |

| SMILES | activity change, negative = cytotoxic | Potency |
| --- | --- | --- |
| C(COCC1CO1)OCC1CO1 (stereo not given) | 1.29% | – |
| CCC1(c2cccc(O)c2)CCCCN(C)C1 (stereo not given) | -8.53% [at 35.3 µM] | – |
| ClC(Cl)(Cl)Cl | 1.93% | – |
| C1CN2CCC1CC2 | 1.83% [at 35.3 µM] | – |
| CCC1(c2ccccc2)C(=O)N(COC)C(=O)N(COC)C1=O | 3.41% [at 35.3 µM] | – |
| COC1=CC(=O)O[C@@H](/C=C/c2ccccc2)C1 | 3.43% | – |
| C=CC1(C)OC(=O)N(c2cc(Cl)cc(Cl)c2)C1=O (stereo not given) | – | inactive |
| N[C@@H]1C[C@H]1c1ccccc1 | 0.52% [at 35.3 µM] | – |
| O=CCCl | 2.05% | – |
| Nc1c(Cl)c(F)nc(OCC(=O)O)c1Cl | 2.83% | – |
| C[C@H](CN1CCOCC1)C(C(=O)N1CCCC1)(c1ccccc1)c1ccccc1 | -4.34% | – |
| NNCc1ccccc1 | -5.02% | – |
| CCOC(=O)NC(C)(C)Cc1ccc(Cl)cc1 | -4.55% [at 35.3 µM] | – |
| OCC(Cl)CCl (stereo not given) | -0.349% | – |
| CCc1ccc(C2CCNCC2)cc1 | 2.4% [at 35.3 µM] | – |
| CCCCCCCCSC(=O)Oc1cc(Cl)nnc1-c1ccccc1 | 1.73% | – |
| Brc1c(Br)c(Br)c(Br)c(Br)c1Br | -3.64% [at 6.97 µM] | – |
| Cc1cccc2sc3nncn3c12 | 0.728% | – |
| O=c1[nH]c2ccccc2o1 | -5.63% | – |
| CCOC(=O)N(C)N=O | -1.19% | – |

Source: PubChem BioAssay (Tox21)
